Compound activity as filed in PubChem BioAssay.
This is a sample that favours compounds with a hit; in the whole collection about 1.4% have one here.
SARS 3CLpro inh: SARS-CoV 3CLpro protease inhibition; P0C6X7; recombinant SARS-CoV 3CLpro, quenched FRET peptide cleavage; inhibition, % at 6 µM; actives 0.14% (n = 290,000); AID 1706; in the data active = inhibition above about 12%
BJeLR viability: BJeLR cell viability loss | BJeLR (HRASV12) viability, CellTiter-Glo ATP luminescence, 48 h | inhibition, % (concentration not given with the values) | actives 0.17% (n = 300,000) | AID 1554; in the data active = inhibition above about 50%
CCHFV vOTU inh: blocks the CCHF virus ovarian tumor domain protease | actives 0.55% (n = 370,000) | CCHFV vOTU protease, Pep-AMC fluorescence | inhibition, % at 11.5 µM | AID 651958; in the data active = inhibition above about 30%; also: 0% = vehicle wells with enzyme and 100% = no enzyme wells
DUSP3 inh: inhibitors of human VHR1 phosphatase (DUSP3); P51452; recombinant VHR phosphatase, pNPP absorbance; inhibition, % at 13.3 µM; actives 0.52% (n = 290,000); in the data active = inhibition above about 50%
Target sequence (P51452 whole entry, looked up): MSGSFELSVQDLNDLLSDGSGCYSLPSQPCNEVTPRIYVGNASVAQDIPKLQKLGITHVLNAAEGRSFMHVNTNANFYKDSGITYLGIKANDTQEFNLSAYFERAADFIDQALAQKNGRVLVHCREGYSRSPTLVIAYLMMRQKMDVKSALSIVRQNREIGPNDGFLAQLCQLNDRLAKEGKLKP
MazF activator: activators of E. coli MazEF toxin-antitoxin RNase. P0AE70. FAM/BHQ RNA-DNA oligo cleavage fluorescence, 5 h. activation, % at 20 µM. actives 0.32% (n = 350,000); in the data active = activation above about 50%
Target sequence (P0AE70 whole entry, looked up): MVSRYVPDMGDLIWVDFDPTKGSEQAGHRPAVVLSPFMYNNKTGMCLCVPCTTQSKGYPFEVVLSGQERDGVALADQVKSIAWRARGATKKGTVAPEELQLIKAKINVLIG
* = called active by the depositor; · = no result given.

SMILES	SARS 3CLpro inh	BJeLR viability	CCHFV vOTU inh	DUSP3 inh	MazF activator
CCCCn1c(NC(=O)c2ccc(Br)o2)c(C(=O)OCC)c2nc3ccccc3nc21	3	·	-65	39	80*
O=C(OCc1cn(Cc2ccccc2F)nn1)N1CCOCC1	·	·	7	·	·
CCOc1ccccc1NC(=O)Cn1cnc2c(cnn2-c2ccc(C)c(C)c2)c1=O	0	-5	-9	14	162*
CC(=O)OC12CCCN(C1)/C(=C/c1ccc(Cl)cc1)C2 (stereo not drawn)	·	·	10	·	·
CC(=O)Nc1ccc(NC(=O)c2cccc3ccccc23)cc1	-3	-4	-12	60*	12
CC(C)(C)C(=O)O[C@@H]1CCC[C@@]2(C(=O)N(Cc3ccccc3)c3ccccc32)[C@H]1NC(=O)CCc1ccccc1	·	·	6	·	·
Clc1ccc(/C=N/Nc2nn[nH]n2)cc1	1	-6	-1	54*	-7
O=c1oc2ccccc2c(NC2CCCCC2)c1NS(=O)(=O)c1ccc(F)cc1	6	4	11	23	5
COc1ccc2c(c1)CCCN2C(=O)C1CCCN(S(=O)(=O)c2ccccc2)C1 (stereo not drawn)	·	·	4	·	·
CC(=O)N1CCN(C2=NC(=O)N(c3ccc(Br)cc3)C(=O)C2)CC1	·	·	-2	·	·
O=C(Nc1cc(S(=O)(=O)N2CCCCC2)ccc1O)c1ccccc1NS(=O)(=O)c1ccc(F)cc1	4	-2	22	-1	9
COc1cccc(/C=N\N2CCN(c3ccc(C)cc3)CC2)c1O	·	·	-5	·	·
Cc1ccc2[nH]c(=O)c(CN(CC3CCCO3)S(=O)(=O)c3c(C)ccc4nsnc34)cc2c1 (stereo not drawn)	-2	0	-11	34	2
CCOc1cc(CNCc2cc(OC)cc(OC)c2)ccc1OC	1	3	-16	51*	10
CCCN1C(=O)/C(=C/c2c(NCCCOCC)nc3c(C)cccn3c2=O)SC1=S	1	·	-3	4	295*
Brc1nc(-c2ccccc2)nc(-c2ccccc2)c1Br	·	51*	-12	·	-11
Fc1ccc(-c2cc(-c3nnc4sc(-c5ccco5)nn34)[nH]n2)cc1	·	·	4	·	·
Oc1ccc(Cl)cc1C1=Nc2ccccc2N=C(c2ccco2)C1	7	-2	6	-4	113*
Cc1ccc(NS(=O)(=O)c2cccc3cccnc23)c(Br)c1	-1	-5	10	20	4
COc1cc(NC(=O)COC(=O)CNC(=O)C23CC4CC(CC(C4)C2)C3)cc(OC)c1	·	·	4	·	4
Cc1cc2cc(C=C(C#N)C#N)c(Cl)nc2cc1C	-4	11	5	5	53*
CC1=Nc2cc(C(=O)NCc3ccco3)ccc2Sc2ccc(C)cc21	5	54*	-5	-7	2
CC(C)C(=O)Nc1cccc(C(=O)Nc2ccc(S(=O)(=O)N3CCOCC3)cc2)c1	-2	-26	-14	9	160*
CC(c1c[nH]c2ccccc12)c1c[nH]c2ccc(Br)cc12 (stereo not drawn)	·	·	5	·	·
N#Cc1ccc(-c2ccccc2)nc1SCC(=O)c1cc2ccccc2oc1=O	3	11	5	0	63*
SMILES	SARS 3CLpro inh	BJeLR viability	CCHFV vOTU inh	DUSP3 inh	MazF activator
COC(=O)C1CC23C=CCN4CCC5(c6ccccc6NC15C2C)C43 (stereo not drawn)	1	57*	1	9	3
COC(=O)[C@]12C[C@H](CC(=O)NCc3ccccc3)C(=O)N(CCc3ccc(OC)c(OC)c3)C1=C[C@H](C1CCCC1)O[C@@H]2C	·	·	8	·	·
CC(=O)c1cc(NC(=O)c2cccc(C(F)(F)F)c2)c(=O)oc1/C=C/N(C)C	3	6	-1	31	180*
COc1ccc(C(=O)n2nc(-c3ccco3)nc2SC)cc1OC	1	-15	-4	-5	109*
NC(=O)NC(CC(=O)NCCc1ccccn1)c1ccccc1Cl (stereo not drawn)	4	3	13	53*	-1
CCOc1cccc(CNCCO)c1OCc1ccc(Cl)cc1Cl	2	-5	13	0	9
COc1cc(NC(=O)C2CCCN(S(=O)(=O)c3ccc(Cl)s3)C2)cc(OC)c1 (stereo not drawn)	·	·	-1	·	·
Cn1ncc(Cl)c1C(=O)NCc1ccc2c(c1)OCO2	7	11	0	10	1
COc1cccc(CNCc2ccc(OC)cc2OC)c1	-1	-8	5	56*	13
